About 83,000 compounds went through this panel and 20% of them were active in at least one assay; those are over-represented in the sample as a whole.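 Testing used 96-well plates and a 48-hour single-concentration exposure. Example: -40 means 40% of the starting cells died.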 The source made the active and inactive calls.
System: NCI/ADR-RES ovarian
Test: NCI-60 one-dose screen, 48 h (100 = growth as untreated, 0 = no growth, -100 = all killed)
Conditions: 10 µM unless noted
Description: Growth inhibition of the NCI/ADR-RES human […] tumor cell line is measured as a screen for anti-cancer activity. Cells are grown in 96 well plates and exposed to the test compound for 48 hours. Compounds are tested at a single concentration, which is 10^-5 M for most compounds. The reported endpoint is percent growth (GI% or GIPRCNT), where numbers from 0 - 100% represent growth inhibition, and numbers from -100% - 0 represent cell death. For example, a value of 40 represents 60% growth inhibition. A value of 0 means no net growth occurred over the course of the experiment. A value of -40 indicates 40% of cells at the beginning of the experiment died by the end of the experiment. A value of -100 means all cells are dead at the end of the experiment.
NCI-60 Human Tumor Cell Lines Screen was performed using the standard one-dose NCI protocol, which is described in more detail at https://dtp.cancer.gov/discovery_development/nci-60/default.htm.
Compounds with GIPRCNT values below 10 were considered active. Activity score was based on GIPRCNT using the following formula: […]
Score is 0 for GIPRCNT values of 100 or above, 50 for GIPRCNT values of 0, and 100 for GIPRCNT values of -100.

SMILES | growth
Cc1cc(=O)[nH]c(N=Nc2c(O)[nH]c3ccccc23)n1 | 108% (inactive)
COC(=O)CCC1=C(C)C2=NC1=CC1=NC(=CC3=NC(=Cc4[nH]c(/c(=C(/C)O)c4C)=C2)C(C(C)=O)=C3C)C(C)=C1CCC(=O)OC | 103% (inactive)
CCc1c2c(nc3ccc(OC(=O)NCc4ccc(B5OC(C)(C)C(C)(C)O5)cc4)cc13)-c1cc3c(c(=O)n1C2)COC(=O)[C@]3(O)CC | -6.58% (active)
Cc1cc(C)c2c(-c3nnc(N)s3)cc(=O)oc2c1 | 102% (inactive)
N#C/C(=C\c1ccc(-c2ccccc2F)o1)c1nc(-c2ccco2)cs1 | 106% (inactive)
CC(=O)N1C(=S)NC(=O)C1Cn1c(-c2ccccc2)nc2ccccc21 (stereo not given) | 102% (inactive)
O=[N+]([O-])c1ccc(N2c3ccncc3Sc3ccncc32)cc1 | 106% (inactive)
CCOC(=O)c1c(/C=C/C(=O)O)nc2ccccc2c1/C=C/c1ccccc1 | 32.7% (inactive)
C=C1C(=O)O[C@H]2[C@H]1CC/C(COC(=O)C(=O)c1c[nH]c3ccccc13)=C\CC[C@@]1(C)O[C@@H]21 | 17.9% (inactive)
COC(=O)[C@]12CC[C@@H](C)[C@H](C)[C@@H]1C1=CC[C@@H]3[C@@]4(C)C(C=O)=C[C@@](C)(COS(C)(=O)=O)C4[C@H](O)C[C@@]3(C)[C@]1(C)CC2 (stereo not given in full) | -1.9% (active)
C[C@H](NC(=O)[C@@H]1CSSC[C@@H](NC(=O)c2nc3ccccc3cc2O)C(=O)NCC(=O)N1C)c1ccccc1 | 91.5% (inactive)
NC[C@H](O)c1ccc(O)c(O)c1 | 92.1% (inactive)
CCN1C(=O)N(CC)C2Nn3c(s/c(=C\c4ccc(Cl)cc4Cl)c3=O)=NC21 (stereo not given) | 14.7% (inactive)
COc1ccc(-c2nc3ccc4[nH]ncc4c3c3c2CCCC3)cc1B(O)O | 71.2% (inactive)
c1coc(-c2c3ccc(=[N+]4CCCCC4)cc-3oc3cc(N4CCCCC4)ccc23)c1 | -60.2% (active)
O=S(=O)(O)c1ccc(N/N=C/c2ccccc2Cl)cc1 | 110% (inactive)
COc1ccc(C2=NN(C(=O)c3cc(OC)c(OC)c(OC)c3)C(c3ccc(Cl)cc3)C2)cc1OC (stereo not given) | -36.3% (active)
O=c1[nH][n+](-c2ccc(Cl)cc2)no1 | 79.9% (inactive)
COc1ccc(S(=O)(=O)NCCNc2nccc(-c3c(-c4cccc(F)c4)nc4sccn34)n2)cc1 | 30.3% (inactive)
COc1cc(C2CC(=O)Nc3c2c(C)nn3-c2nc3ccccc3[nH]2)c(OC)c(OC)c1OC (stereo not given) | 57.7% (inactive)

SMILES | growth
COc1ccc(-c2nc3c(c(=O)n2C(C)=O)C(c2ccc(Cl)cc2)c2sc4c(Cl)cccc4c2O3)cc1 (stereo not given) | -4.4% (active)
O=C(CCCCCCSc1nc(-c2ccccc2)cc(-c2ccc(Cl)cc2)n1)NO | -25.5% (active)
Cc1cc(NCCCCNc2ccnc3cc(Cl)ccc23)nc(Nc2ccc(C(=O)N3CCCCC3)cc2)n1 | 47.5% (inactive)
Cc1cc(/C=C\c2ccc3ccccc3[n+]2C)c(O)c2ncccc12 | 32.4% (inactive)
C[n+]1cc2c3c(ccc2c2ccc4cc5c(cc4c21)OCO5)OCO3 | -36.4% (active)
COCCc1ccc(OCC(O)CNC(C)C)cc1 (stereo not given) | 105% (inactive)
CC(C)C(=O)Nc1n[nH]c2cc(-c3cccc(NS(=O)(=O)C4CC4)c3)ccc12 | 98.1% (inactive)
O=C(NC(Cc1nnc2n(Cc3ccccc3)c(=O)c3c4c(sc3n12)CCCC4)c1ccc(Cl)cc1)c1ccccc1 (stereo not given) | 93.9% (inactive)
C=C1C(=O)O[C@H]2[C@H]1CC/C(CNC(=O)/C=C/c1ccc(Cl)cc1Cl)=C\CC[C@@]1(C)O[C@@H]21 | 2.07% (active)
COc1ccc2cc(-c3cc(OC)c(OC)c(OC)c3)c(=O)oc2c1 | 49% (inactive)
CCc1ccccc1-n1c(-c2ccc(Cl)cc2)cc(-c2ccc(OC)cc2)c(C#N)c1=O | 95.1% (inactive)
O=[N+]([O-])c1ccc(C2CC(c3ccccc3)=Nc3ccccc3S2)cc1 (stereo not given) | 95.1% (inactive)
COc1cccc(-c2nn(-c3ccccc3)cc2-c2ccnc(NCCNC(=O)Nc3ccccc3)c2)c1 | 34.8% (inactive)
COc1ccc2oc3c(C)c4c(c(C)c3c2c1)C(=O)N(Cc1ccccc1)C4=O | 95.3% (inactive)
CC1=C(SCCC(=O)OC(C[Se]C2=C(C)C(=O)c3ccccc3C2=O)C(=O)NCCCCCC(=O)OCc2ccccc2)C(=O)c2ccccc2C1=O (stereo not given) | 21.1% (inactive)
CCOC(=O)c1csc(NC(=O)COc2cccc(/C=C3\Oc4cc(OC)ccc4C3=O)c2)n1 | 79.4% (inactive)
Cc1ccc(Nc2ccc(Nc3ccc(C)cc3)c3c2C(=O)c2cccc(O)c2C3=O)cc1 | 99.8% (inactive)
CC1CC(C(C)(C)C)C(=O)C(C(C)(C)C)C1 (stereo not given) | 114% (inactive)
CCc1ccccc1NC(=O)/C(C#N)=C/c1ccc(OC)cc1 | 97.8% (inactive)
N#CC1=C(/N=C/c2ccccc2)Oc2c(ccc3ccccc23)C1c1ccccc1 (stereo not given) | 1.37% (active)

From PubChem BioAssay (NCI)
